We go through 12 molecules from PubChem BioAssay (NCATS).

Values joined by “and” are separate entries in the source; they are usually repeats but may differ in a detail not shown here. Equal entries are not always repeated. Results filed as inconclusive are left out. Unmarked numbers belong to inactive results. Active and inactive are the calls of the source. Unless noted, calls follow the shape of the dose curve; as a rule, active = well fitted curve in the direction sought with a large enough effect; inconclusive = small, poorly fitted or top-dose-only effect, or another doubt; inactive = no such curve, though single readings can be large; an effect the other way counts as inactive or inconclusive.

For assay [1], the target named is Calcium and integrin-binding protein 1 (Homo sapiens) (UniProt Q99828). Briefly: Primary qHTS for Identification of Calcium Integrin Binding Protein 1 (CIB1) Competitor (AID 1508620).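 Also: GST tagged CIB1 binding a fluorescein labelled alphaIIb integrin peptide tracer; top concentration of the series differs between compounds; % is scaled to controls: 0 for no effect and ±100 for the full control effect.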 The method, boiled down: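 Fluorescence polarization competition: CIB1-GST (1 uM final) preincubated with compound 15 min at room temperature, then FITC-labeled alphaIIb peptide (100 nM final) added for another 15 min. Polarization read at Ex 480/Em 540.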
Calcium and integrin-binding protein 1 (Homo sapiens), sequence (Q99828 whole entry, looked up): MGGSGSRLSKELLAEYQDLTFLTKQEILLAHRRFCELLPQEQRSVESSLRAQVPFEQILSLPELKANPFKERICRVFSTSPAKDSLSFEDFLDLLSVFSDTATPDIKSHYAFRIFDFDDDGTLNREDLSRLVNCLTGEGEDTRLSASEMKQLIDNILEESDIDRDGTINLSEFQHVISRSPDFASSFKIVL

A short description of assay [2]: Counterscreen qHTS for small molecule stabilizers of the endoplasmic reticulum resident proteome: GLuc-NoTag assay (AID 1508627). Also: potency is read from the fitted curve at half-maximal effect. The method, boiled down:
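Secreted GLuc lacking the SERCaMP modification is measured in SH-SY5Y cells exposed to compound for 19 h and then to thapsigargin (100 nM, 4 h) to deplete ER calcium; hits retested at 11 concentrations, up to 76.6 uM.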
On the technique in general: Counterscreens check selectivity or assay interference.

The nature of assay [3]: Confirmatory qHTS for small molecule stabilizers of the endoplasmic reticulum resident proteome: Secreted ER Calcium Modulated Protein (SERCaMP) assay (AID 1508628). Also: potency is read from the fitted curve at half-maximal effect; nearly all actives have a fitted effect of over 40% in size. In short, it runs like this:
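Reporter secretion upon ER calcium depletion (100 nM thapsigargin, 4 h, 37C) is measured as medium luminescence with coelenterazine, after 16 h compound pretreatment of SH-SY5Y-GLuc-SERCaMP cells; primary at three concentrations up to 38.3 uM, follow-up at 11 (up to 76.6 uM).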
On the technique in general: qHTS replaces the single test concentration by a dilution series.

Assay [4] in a line: Cell Viability qHTS for small molecule stabilizers of the endoplasmic reticulum resident proteome (AID 1508629).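 Also: human SH-SY5Y neuroblastoma cells carrying the GLuc-SERCaMP reporter; compound exposure about 46 h in total before the viability read; % is scaled to controls: 0 for no effect and ±100 for the full control effect.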 The note with it: cell viability counter-screen, 100 nM thapsigargin for final 4 h.
Assay [5] in a line: Primary qHTS for small molecule stabilizers of the endoplasmic reticulum resident proteome: Secreted ER Calcium Modulated Protein (SERCaMP) assay (AID 1508630). Also: potency is read from the fitted curve at half-maximal effect. In short, it runs like this: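 The SH-SY5Y reporter protocol was run at 3 concentrations up to 38.3 uM (primary) or 11 concentrations (follow-up): 16 h compound, 100 nM thapsigargin for 4 h, then extracellular luciferase luminescence.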

Assay [6] in a line: A High-Content qHTS Against Drug Library for the Identification of Small Molecules that Inhibit DYT1 Early Onset Primary Dystonia-Associated Cell Pathology (AID 1645839; calls by dose curve; also: series mostly up to about 46 µM). In short, it runs like this:
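Induced EGFP-delE TorsinA cells are imaged after 48 h of compound treatment. Punctate fusion-protein distribution gives the %pathology value, while nuclei counts flag toxicity. Wild-type EGFP-hTOR1A cells define the normal pattern.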

The target of assay [7] is Cytochrome P450 2D6 (Homo sapiens) (UniProt P10635). As to the kind of experiment: Cytochrome P450 family 2 subfamily D member 6 (CYP2D6) small molecule antagonists: luciferase biochemical (cell-free) qHTS assay (AID 1645840; active = well fitted curve in the direction sought with a large enough effect in the repeat runs; an effect the other way counts as inactive or inconclusive; also: nearly all actives have a fitted effect of over 55% in size; also: potency is read from the fitted curve at half-maximal effect). The method, boiled down: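 P450-Glo CYP2D6 system: proluciferin substrate converted by enzyme to luciferin, read by luminescence proportional to activity. Enzyme-substrate mix with compound 10 min at room temperature, then NADPH regeneration 1 h before detection reagent.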
Cytochrome P450 2D6 (Homo sapiens), sequence (P10635 whole entry, looked up): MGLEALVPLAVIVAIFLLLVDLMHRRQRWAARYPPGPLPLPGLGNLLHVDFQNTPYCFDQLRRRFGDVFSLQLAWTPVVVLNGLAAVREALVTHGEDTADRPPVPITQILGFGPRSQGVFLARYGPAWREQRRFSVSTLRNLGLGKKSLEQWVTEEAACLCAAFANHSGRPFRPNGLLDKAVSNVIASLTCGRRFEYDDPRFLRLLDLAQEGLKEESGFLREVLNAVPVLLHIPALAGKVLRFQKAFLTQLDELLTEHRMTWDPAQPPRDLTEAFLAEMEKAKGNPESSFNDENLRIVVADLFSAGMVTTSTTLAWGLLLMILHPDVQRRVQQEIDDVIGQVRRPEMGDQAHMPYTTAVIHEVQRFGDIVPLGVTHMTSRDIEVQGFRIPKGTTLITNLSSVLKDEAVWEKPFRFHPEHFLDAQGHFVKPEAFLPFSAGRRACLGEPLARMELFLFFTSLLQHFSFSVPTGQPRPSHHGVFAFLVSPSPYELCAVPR

For assay [8], the target named is Cytochrome P450 2C9 (Homo sapiens) (UniProt P11712). As to the kind of experiment: Cytochrome P450 family 2 subfamily C member 9 (CYP2C9) small molecule antagonists: luciferase biochemical (cell-free) qHTS assay (AID 1645842; active = well fitted curve in the direction sought with a large enough effect in the repeat runs; an effect the other way counts as inactive or inconclusive; also: nearly all actives have a fitted effect of over 55% in size; also: potency is read from the fitted curve at half-maximal effect). In short, it runs like this:
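P450-Glo CYP2C9 system: proluciferin substrate with enzyme in mix containing 0.4% BSA, 10 min at room temperature, then NADPH regeneration solution added and incubated 1 h at 37C. Detection reagent stopped reaction; luminescence read after 20 min as RLU.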

The nature of assay [9]: Primary qHTS for inhibitors of nuclear receptor binding SET domain protein 2 (NSD2) in an RCH-ACV wild type WT cells (2C) (AID 1645877). Also: nearly all actives have a fitted effect of over 70% in size. Also: potency is read from the fitted curve at half-maximal effect.
In assay [10] the target is Cytochrome P450 3A4 (Homo sapiens) (UniProt P08684). Briefly: Cytochrome P450 family 3 subfamily A member 4 (CYP3A4) small molecule antagonists: luciferase qHTS assay (AID 1645841; active = well fitted curve in the direction sought with a large enough effect in the repeat runs; an effect the other way counts as inactive or inconclusive; also: nearly all actives have a fitted effect of over 45% in size). The method, boiled down: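 P450-Glo CYP3A4 enzyme with proluciferin substrate was preincubated with DMSO-dissolved compounds for 10 min at room temperature. NADPH regeneration solution started a 1 h reaction. Detection reagent stopped it, and luminescence was read after 20 min.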
Cytochrome P450 3A4 (Homo sapiens), sequence (P08684 whole entry, looked up): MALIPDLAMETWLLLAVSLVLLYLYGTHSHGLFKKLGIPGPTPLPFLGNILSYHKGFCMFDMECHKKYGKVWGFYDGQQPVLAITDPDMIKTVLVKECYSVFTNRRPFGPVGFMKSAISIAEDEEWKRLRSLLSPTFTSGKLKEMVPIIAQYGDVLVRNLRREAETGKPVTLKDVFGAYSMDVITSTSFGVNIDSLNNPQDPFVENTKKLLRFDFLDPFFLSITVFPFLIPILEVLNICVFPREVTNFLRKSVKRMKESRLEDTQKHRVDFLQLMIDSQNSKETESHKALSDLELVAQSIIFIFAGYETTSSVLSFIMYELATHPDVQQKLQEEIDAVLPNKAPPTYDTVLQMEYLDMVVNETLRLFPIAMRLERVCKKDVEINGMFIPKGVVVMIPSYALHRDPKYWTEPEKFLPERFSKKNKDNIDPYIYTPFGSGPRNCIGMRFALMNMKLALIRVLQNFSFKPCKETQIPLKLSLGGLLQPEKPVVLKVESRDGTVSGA

The next assay has as its target Papain (Carica papaya) (UniProt P00784). Briefly: Primary qHTS assay for inhibitors of the protease papain (AID 1645873).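 Also: papain turnover of Z-FR-AMC read as the AMC fluorescence gain over 10 min; series mostly up to about 50 µM; % is scaled to controls: 0 for no effect and ±100 for the full control effect.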
The nature of assay [11]: Primary qHTS for inhibitors of nuclear receptor binding SET domain protein 2 (NSD2) in an isogenic RCH-ACV NSD2 p.E1099K mutant (9B) (AID 1645876). Also: nearly all actives have a fitted effect of over 70% in size. Also: potency is read from the fitted curve at half-maximal effect.
The target of assay [12] is Rap guanine nucleotide exchange factor 3 (Homo sapiens) (UniProt O95398). As to the kind of experiment: Confirmatory qHTS for agonist of cAMP-regulated guanine nucleotide exchange factor 3 (EPAC1) (AID 1645881). Also: nearly all actives have a fitted effect of over 75% in size. Also: potency is read from the fitted curve at half-maximal effect.
Rap guanine nucleotide exchange factor 3 (Homo sapiens), sequence (O95398 whole entry, looked up): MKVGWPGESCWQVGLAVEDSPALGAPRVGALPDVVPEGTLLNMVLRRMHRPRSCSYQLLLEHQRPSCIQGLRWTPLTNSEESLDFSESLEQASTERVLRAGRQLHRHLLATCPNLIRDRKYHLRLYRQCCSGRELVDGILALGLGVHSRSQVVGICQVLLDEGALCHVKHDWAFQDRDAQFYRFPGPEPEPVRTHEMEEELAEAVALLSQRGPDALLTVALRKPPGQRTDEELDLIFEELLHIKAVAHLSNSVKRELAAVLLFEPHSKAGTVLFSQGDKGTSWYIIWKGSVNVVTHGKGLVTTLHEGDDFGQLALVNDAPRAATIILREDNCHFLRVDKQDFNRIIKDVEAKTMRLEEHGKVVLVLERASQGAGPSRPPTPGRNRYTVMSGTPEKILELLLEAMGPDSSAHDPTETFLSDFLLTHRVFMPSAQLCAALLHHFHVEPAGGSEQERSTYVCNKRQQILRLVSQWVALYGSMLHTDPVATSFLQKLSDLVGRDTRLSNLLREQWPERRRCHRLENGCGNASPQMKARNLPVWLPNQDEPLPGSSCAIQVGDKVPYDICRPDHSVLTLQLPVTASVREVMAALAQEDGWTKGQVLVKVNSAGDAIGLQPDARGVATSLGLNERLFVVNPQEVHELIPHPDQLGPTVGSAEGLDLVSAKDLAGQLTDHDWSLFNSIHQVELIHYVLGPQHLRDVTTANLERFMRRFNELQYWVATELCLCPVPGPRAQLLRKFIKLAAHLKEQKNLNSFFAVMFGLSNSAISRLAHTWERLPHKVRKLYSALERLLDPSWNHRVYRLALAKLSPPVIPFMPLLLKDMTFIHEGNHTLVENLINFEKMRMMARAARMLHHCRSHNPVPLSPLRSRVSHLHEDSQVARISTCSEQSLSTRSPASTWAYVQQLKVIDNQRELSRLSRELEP
The target in assay [13] is Rap guanine nucleotide exchange factor 4 (Homo sapiens) (UniProt Q8WZA2). Briefly: Confirmatory qHTS for agonist of cAMP-regulated guanine nucleotide exchange factor 4 (EPAC2) (AID 1645884).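 Also: nucleotide exchange releases bodipy-GDP from Rap1 and this lowers its fluorescence; % is scaled to controls: 0 for no effect and ±100 for the full control effect; nearly all actives have a fitted effect of over 65% in size.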
Rap guanine nucleotide exchange factor 4 (Homo sapiens), sequence (Q8WZA2 whole entry, looked up): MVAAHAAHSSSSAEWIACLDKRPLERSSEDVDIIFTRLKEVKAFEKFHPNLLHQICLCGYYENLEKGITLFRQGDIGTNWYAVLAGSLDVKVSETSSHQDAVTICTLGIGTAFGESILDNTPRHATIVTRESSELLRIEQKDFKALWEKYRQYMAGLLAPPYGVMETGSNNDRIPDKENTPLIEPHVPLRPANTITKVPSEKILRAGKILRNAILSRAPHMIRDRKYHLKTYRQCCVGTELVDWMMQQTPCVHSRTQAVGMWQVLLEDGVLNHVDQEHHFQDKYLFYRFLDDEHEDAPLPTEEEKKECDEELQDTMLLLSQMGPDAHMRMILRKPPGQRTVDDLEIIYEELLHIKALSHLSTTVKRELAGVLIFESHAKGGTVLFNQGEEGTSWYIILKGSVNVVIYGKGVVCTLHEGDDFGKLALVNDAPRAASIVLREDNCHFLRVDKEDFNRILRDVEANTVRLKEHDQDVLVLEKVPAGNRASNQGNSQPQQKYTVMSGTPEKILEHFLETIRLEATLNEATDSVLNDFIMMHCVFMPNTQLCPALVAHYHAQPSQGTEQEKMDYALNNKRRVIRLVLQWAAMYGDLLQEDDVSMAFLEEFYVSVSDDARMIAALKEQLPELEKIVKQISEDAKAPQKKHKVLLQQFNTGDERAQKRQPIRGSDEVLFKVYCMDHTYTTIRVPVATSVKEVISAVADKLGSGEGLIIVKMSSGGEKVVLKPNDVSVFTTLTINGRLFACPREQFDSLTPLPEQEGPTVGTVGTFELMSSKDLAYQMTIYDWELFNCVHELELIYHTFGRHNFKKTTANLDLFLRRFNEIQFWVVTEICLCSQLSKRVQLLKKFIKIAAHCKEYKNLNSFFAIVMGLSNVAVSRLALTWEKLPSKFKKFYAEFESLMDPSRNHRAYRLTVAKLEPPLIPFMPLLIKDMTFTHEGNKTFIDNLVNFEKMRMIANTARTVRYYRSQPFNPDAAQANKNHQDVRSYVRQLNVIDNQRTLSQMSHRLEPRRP
The target of assay [14] is Calcium and integrin-binding protein 1 (Homo sapiens) (UniProt Q99828). As to the kind of experiment: Validation qHTS for Identification of Calcium Integrin Binding protein 1 (CIB1) Competitor (AID 1508618). Also: % is scaled to controls: 0 for no effect and ±100 for the full control effect. In short, it runs like this: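 CIB1-GST (1 uM final) incubated 15 min at room temperature with compounds (up to 114 uM), then FITC-labelled alphaIIb peptide (100 nM) added. FP read (Ex 480/Em 540) after 15 min, pH 7.4 buffer containing 5 mM CaCl2.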

Assay [15] has as its target Rap guanine nucleotide exchange factor 3 (Homo sapiens) (UniProt O95398). Briefly: Confirmatory qHTS for antagonist of cAMP-regulated guanine nucleotide exchange factor 3 (EPAC1) (AID 1645880).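 Also: plate controls were DMSO only for no effect and full effect of the ATA control for full effect; nearly all actives have a fitted effect of over 55% in size.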 In short, it runs like this: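 Released BODIPY-GDP fluoresces less than Rap1-bound BODIPY-GDP; the signal is followed at 480/540 nm at 5-min intervals over 30 min, after 5 min at room temperature. Reactions contain 100 nM EPAC1, 250 nM RAP1B-BODIPY-GDP and 50 uM GDP; results are normalized to ATA and DMSO.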

For assay [16], the target named is Rap guanine nucleotide exchange factor 4 (Homo sapiens) (UniProt Q8WZA2). Briefly: Confirmatory qHTS for antagonist of cAMP-regulated guanine nucleotide exchange factor 4 (EPAC2) (AID 1645885). Also: nearly all actives have a fitted effect of over 25% in size. Also: potency is read from the fitted curve at half-maximal effect.
For assay [17], the target named is Rap guanine nucleotide exchange factor 3 (Homo sapiens) (UniProt O95398). Briefly: Counterscreen qHTS for agonist of cAMP-regulated guanine nucleotide exchange factor 3 (EPAC1) (AID 1645889). Also: % of control where 0% means no effect; nearly all actives have a fitted effect of over 40% in size. The method, boiled down:
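Measured: fluorescence of BODIPY-GDP bound to Rap1B, which falls as exchange proceeds. Conditions include 50 uM competing GDP, 5 and 30 min reads, and a later cAMP challenge for antagonist detection.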

Cytochrome P450 2C9 (Homo sapiens), sequence (P11712 whole entry, looked up): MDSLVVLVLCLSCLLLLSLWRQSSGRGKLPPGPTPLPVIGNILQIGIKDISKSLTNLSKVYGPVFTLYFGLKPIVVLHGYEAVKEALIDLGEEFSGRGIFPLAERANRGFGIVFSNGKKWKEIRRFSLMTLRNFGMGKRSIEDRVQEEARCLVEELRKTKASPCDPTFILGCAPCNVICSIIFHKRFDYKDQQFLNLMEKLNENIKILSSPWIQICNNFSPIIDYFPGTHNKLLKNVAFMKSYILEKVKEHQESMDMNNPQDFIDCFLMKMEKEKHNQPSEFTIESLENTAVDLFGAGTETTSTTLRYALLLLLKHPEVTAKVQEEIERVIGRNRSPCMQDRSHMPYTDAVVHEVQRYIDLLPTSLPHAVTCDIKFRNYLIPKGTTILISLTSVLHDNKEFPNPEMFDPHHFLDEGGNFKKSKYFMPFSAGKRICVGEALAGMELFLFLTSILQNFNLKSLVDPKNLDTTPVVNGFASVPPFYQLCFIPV
Papain (Carica papaya), sequence (P00784 whole entry, looked up, the tested form may be a part): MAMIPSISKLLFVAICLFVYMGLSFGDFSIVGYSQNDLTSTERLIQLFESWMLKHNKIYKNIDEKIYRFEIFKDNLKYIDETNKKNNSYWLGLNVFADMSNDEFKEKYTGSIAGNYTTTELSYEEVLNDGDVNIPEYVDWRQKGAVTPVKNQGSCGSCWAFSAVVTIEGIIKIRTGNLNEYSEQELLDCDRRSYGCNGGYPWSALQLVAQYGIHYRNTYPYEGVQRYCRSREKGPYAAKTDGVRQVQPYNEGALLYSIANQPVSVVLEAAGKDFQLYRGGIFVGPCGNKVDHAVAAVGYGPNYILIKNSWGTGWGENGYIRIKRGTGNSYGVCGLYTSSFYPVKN

Regarding `NC(=Nc1ccccc1)Nc1ccccc1`, the Potency result in [1], in assay [2], in assay [6], in [8] and in assay [9] was “inactive” each time. Moreover, the Potency in assay [3] is 3.55 µM (active) and 5.62 µM (active) and 355 nM (active); in [5] it was 3.16 µM (active); in assay [7], 461 nM (active) and 1.55 µM (active). Also, the max response in assay [4] was 21.8%.

`O=C1NCN(c2ccccc2)C12CCN(CCCC(c1ccc(F)cc1)c1ccc(F)cc1)CC2`: the Potency entry (in assay [5]; with Papain (Carica papaya); in assay [12]; in assay [13]) was “inactive” in each case. Moreover, the Potency in assay [7] is 436 nM (active); in [11], 4.22 µM (active); in assay [9], 2.66 µM (active). The call in assay [10] was inactive.

Turning to `C[C@H](CS)C(=O)N1CCC[C@H]1C(=O)O`, the Potency entry in [5], in assay [6], in [7], in assay [8] and in [11] was “inactive” in each case.

As to `Cc1ccc(Cl)c(Nc2ccccc2C(=O)O)c1Cl`, the Potency entry in assay [1], in assay [5] and in assay [7] was “inactive” throughout.

In the case of `CC(=O)[C@]1(O)Cc2c(O)c3c(c(O)c2[C@@H](O[C@H]2C[C@H](N)[C@H](O)[C@H](C)O2)C1)C(=O)c1ccccc1C3=O`, the outcome in [14] and in assay [15] was inactive. In addition, the Potency result (in assay [5]; in assay [8]; with Papain (Carica papaya); in [16]) was “inactive” each time. Besides, the Potency in [7] was 17400 nM (active); in [11], 0.8 nM (active) and 41.7 nM (active); in assay [12], 63 µM (active) and 70.6 µM (active).

For the molecule `CCCCOCCOCCOCc1cc2c(cc1CCC)OCO2`, the Potency entry in [1], in [5], in assay [6], in assay [11], in [9] and in [12] was “inactive” throughout. The Potency result in [13] was “inactive”. The Potency in assay [7] was 1.56 µM (active) and 1.74 µM (active); in assay [8], 340 nM (active) and 123 nM (active). For the same molecule, the molecule was classed as inactive in assay [15].

For `CCCC(C(=O)OCCN(CC)CC)(c1ccccc1)c1ccccc1`, the Potency entry (in assay [1]; with Papain (Carica papaya)) was “inactive” throughout. Moreover, the Potency in [2] was 17.8 µM (active); in assay [7] it was 34.7 nM (active); in assay [8] it was 6.17 µM (active); in [11], 13.3 µM (active).

Regarding `CC(=O)Oc1cc(C(C)C)c(OCCN(C)C)cc1C`, the Potency result (in assay [6]; in [8]; with Papain (Carica papaya); in assay [11]; in [9]) was “inactive” in each case. For the same molecule, in assay [7], the Potency was 8710 nM (active).

Turning to `CN1C[C@H](C(=O)N[C@]2(C)O[C@@]3(O)[C@@H]4CCCN4C(=O)[C@H](Cc4ccccc4)N3C2=O)C[C@@H]2c3cccc4[nH]cc(c34)C[C@H]21`, the Potency result (in [1]; in [2]; with Papain (Carica papaya)) was “inactive” in each case. Further, in assay [3], the Potency is 25.1 µM (active).

For `CCOC(=O)C1=C(C)NC(C)=C(C(=O)OC)C1c1cccc(Cl)c1Cl` (configuration not stated), the Potency result in assay [1], in assay [5], in assay [12] and in assay [13] was “inactive” throughout. The Potency in [16] is 49.4 µM (active) and 47.8 µM (active). Further, the molecule was called inactive in assay [17].

Take `CCCN1C[C@H](CSC)C[C@@H]2c3cccc4[nH]cc(c34)C[C@H]21`: the Potency entry (in [1]; in assay [5]; in assay [6]; in assay [8]; with Papain (Carica papaya); in [11]) was “inactive” each time. In addition, the Potency in assay [7] is 55 nM (active).

`CCNC(=O)N1CCN(CCCC(c2ccc(F)cc2)c2ccc(F)cc2)CC1`: the result in [14] was inactive. The Potency result (in [1]; in assay [8]; with Papain (Carica papaya)) was “inactive” in each case.
